Experimental data as given in PubChem BioAssay AID1004 (SRMLSC, 2008).
The source made the active and inactive calls.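 The calls were made as follows: active = viability at 10 µM of 29.74% or lower, 3 SD below the compound median; inactive = the rest.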

Test: viability of HCT116 lacking mutant beta-catenin – cell-based, DP diverse set, validation, pilot screen (AID 1004)
Conditions: HCT116 (mutant beta-catenin deleted) viability, CellTiter-Glo, 60 h; at 10 µM; active compounds read low

Structure (SMILES)	viability
Cc1cc(CC(=O)O)n(C)c1C(=O)c1ccc(Cl)cc1	98.7% (inactive)
CNCCC(Oc1ccc(C(F)(F)F)cc1)c1ccccc1 (stereo not given)	94.1% (inactive)
CCOC(=O)C(C)(C)Oc1ccc(Cl)cc1	98.7% (inactive)
CC(=O)[C@H]1[C@H](C#N)CC2C3CC=C4C[C@@H](O)CCC4(C)C3CCC21C (stereo not given in full)	98.1% (inactive)
NCC(=O)N[C@@H](CCCN=C(N)N)C(=O)NCC(=O)N[C@@H](CC(=O)O)C(=O)N[C@@H](CC(N)=O)C(=O)N1CC[C@@H](C(=O)O)C1	95.6% (inactive)
C/C(=C\CNc1ncnc2c1ncn2[C@@H]1O[C@H](CO)[C@@H](O)[C@H]1O)CO	102% (inactive)
Nc1ccn([C@H]2CC[C@@H](CO)O2)c(=O)n1	102% (inactive)
NC(=NCc1ccccc1)NC(=O)c1nc(Cl)c(N)nc1N	88.8% (inactive)
CC1COC2=C1C(=O)C(=O)c1c2ccc2c1CCCC2(C)C (stereo not given)	32.2% (inactive)
C=CC1(C)CC(=O)C2(O)C(C)(O1)C(OC(C)=O)C(O)C1C(C)(C)CCC(O)C12C (stereo not given)	86% (inactive)
CC(=O)N1CCN(c2ccc(OC[C@H]3CO[C@](Cn4ccnc4)(c4ccc(Cl)cc4Cl)O3)cc2)CC1	76.8% (inactive)
C=C1OC(CO)(n2cnc3c(N)ncnc32)C(O)C1O (stereo not given)	95.1% (inactive)
Cc1c2oc3c(C)ccc(C(=O)N[C@@H]4C(=O)N[C@H](C(C)C)C(=O)N5CCC[C@H]5C(=O)N(C)CC(=O)N(C)[C@@H](C(C)C)C(=O)O[C@@H]4C)c3nc-2c(C(=O)N[C@@H]2C(=O)N[C@H](C(C)C)C(=O)N3CCC[C@H]3C(=O)N(C)CC(=O)N(C)[C@@H](C(C)C)C(=O)O[C@@H]2C)c(N)c1=O	26% (active)
C[C@]12CC[C@@H]3c4ccc(O)cc4CC[C@H]3[C@@H]1CC[C@H]2O	91.1% (inactive)
COC(=O)c1cc2c(s1)-c1ccccc1OC2	98% (inactive)
O=c1c2ccccc2nc2n1CCc1c-2[nH]c2ccccc12	90.5% (inactive)
[O][C@H]1[C@@H](O)[C@@H](CO)O[C@@H](O[C@@H]2[C@@H]3OC[C@H]2O[C@H](O[C@@H]2[C@@H](O)[C@H](C[C@@H]4[C@@H]5OC[C@H]4O[CH][C@@H]5O)O[C@H](CO)[C@@H]2OS(=O)(=O)O)[C@@H]3OS(=O)(=O)O)[C@@H]1O	96.4% (inactive)
CC1=C(/C=C/C(C)=C/C=C/C(C)=C/C=C/C=C(C)/C=C/C=C(C)/C=C/C(=O)[C@]2(C)C[C@@H](O)CC2(C)C)C(C)(C)C[C@H](O)C1	95.5% (inactive)
CCOC(=O)c1ncn2c1CN(C)C(=O)c1cc(F)ccc1-2	99.8% (inactive)
C=C1CC[C@H](O)C/C1=C/C=C1\CCC[C@]2(C)[C@@H]([C@H](C)CCCC(C)C)CC[C@@H]12	104% (inactive)
O=C(O)c1ccccc1O	103% (inactive)
COc1cc(Cc2cnc(N)nc2N)cc(OC)c1OC	94.7% (inactive)
CC[C@@]1([C@@H]2O[C@@H]([C@H]3O[C@@](O)(CO)[C@H](C)C[C@@H]3C)C[C@@H]2C)CC[C@H]([C@]2(C)CC[C@]3(C[C@H](O)[C@@H](C)[C@@H]([C@@H](C)[C@@H](OC)C(C)C(=O)O)O3)O2)O1 (stereo not given in full)	93% (inactive)
O=c1c(-c2ccc(O)cc2)coc2cc(O)cc(O)c12	96.7% (inactive)
C[C@@H]1CC2C3CCC4=CC(=O)C=CC4(C)[C@@]3(F)[C@@H](O)CC2(C)[C@@]1(O)C(=O)CO (stereo not given in full)	99.5% (inactive)
O=c1c(-c2ccc(O)cc2)coc2cc(O)ccc12	91% (inactive)
O=c1[nH]cc(F)c(=O)[nH]1	58.1% (inactive)
CC(C)=CCC/C(C)=C/COc1ccc2ccc(=O)oc2c1	96.8% (inactive)
CC1(COc2ccc(CC3SC(=O)NC3=O)cc2)CCCCC1 (stereo not given)	97% (inactive)
COc1ccc(CCN2CCC(Nc3nc4ccccc4n3Cc3ccc(F)cc3)CC2)cc1	44.6% (inactive)
